# HTR5A inv ag – HTR5A inverse agonism, opioid heterodimer counter-screen | inhibition, % at 9.3 µM | P47898 | AID 504634 | HTR5A cell line, luminescence | hit rate 0.083% among 340,000; in the data active = inhibition mostly above about 23%, no sharp cut-off; inactive = mostly below about 18%;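 note: 0% = cells with DMSO and 100% = no-cell wells with DMSO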
# MOR-DOR ag-1 – OPRM1-OPRD1 heterodimerization agonism; P35372+P41143; AID 504326; activation, % at 9.3 µM; cells, luminescence; hit rate 0.3% among 340,000;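 note: 0% = vehicle-treated cells and 100% = reference agonist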
# Target sequence (P35372 whole entry, looked up): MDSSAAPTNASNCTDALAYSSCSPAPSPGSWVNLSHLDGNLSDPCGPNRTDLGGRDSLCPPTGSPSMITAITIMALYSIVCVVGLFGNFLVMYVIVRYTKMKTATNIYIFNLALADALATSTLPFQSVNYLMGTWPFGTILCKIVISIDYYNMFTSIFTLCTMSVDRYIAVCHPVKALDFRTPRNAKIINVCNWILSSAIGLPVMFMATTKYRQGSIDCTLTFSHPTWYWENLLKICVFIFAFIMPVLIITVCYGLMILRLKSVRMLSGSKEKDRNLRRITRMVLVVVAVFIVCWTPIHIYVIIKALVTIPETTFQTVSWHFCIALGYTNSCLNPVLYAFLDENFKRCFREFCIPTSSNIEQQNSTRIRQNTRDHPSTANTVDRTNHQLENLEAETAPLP
# Target sequence (P41143 whole entry, looked up): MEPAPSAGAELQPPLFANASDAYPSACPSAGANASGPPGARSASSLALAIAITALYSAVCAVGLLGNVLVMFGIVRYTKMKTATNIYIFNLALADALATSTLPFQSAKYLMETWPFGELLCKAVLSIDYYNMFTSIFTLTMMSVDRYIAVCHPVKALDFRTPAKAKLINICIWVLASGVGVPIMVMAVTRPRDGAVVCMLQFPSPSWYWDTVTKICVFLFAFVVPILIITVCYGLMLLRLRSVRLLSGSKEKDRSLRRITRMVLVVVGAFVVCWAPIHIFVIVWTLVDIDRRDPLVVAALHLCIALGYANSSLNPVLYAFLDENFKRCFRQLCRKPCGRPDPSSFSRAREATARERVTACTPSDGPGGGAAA
# HTR5A ag – activates human HTR5A in OPRM1-OPRD1 agonist counter-screen | HTR5A agonist assay, luminescence, cell-based | activation, % at 9.3 µM | hit rate 0.61% among 340,000; in the data active = activation mostly above about 9.5%, no sharp cut-off; inactive = mostly below about 7.6%;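 note: 0% = cells with vehicle only and 100% = reference agonist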
# MOR-DOR inv ag – mu-delta opioid heterodimer inverse agonism; cell-based MOR-DOR heterodimer luminescence; inhibition, % at 9.3 µM; hit rate 0.21% among 340,000; AID 504357; in the data active = inhibition above about 22%, passing the limit was not always enough;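 note: 0% = cells with DMSO and 100% = wells without cells with DMSO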
# MOR-DOR ag-2 – opioid heterodimer agonism, HTR5A counter-screen; shares compounds with HTR5A ag; U2OS counter-screen cells, complementation luminescence, 3 h; activation, % at 9.3 µM; hit rate 13% among 800
# HTR5A ag conf – confirmation of human HTR5A agonists | shares compounds with HTR5A ag | HTR5A agonist cell assay, luminescence | activation, % at 9.3 µM | hit rate 17% among 800 | AID 504915; in the data active = activation above about 17%;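 note: 0% = cells with vehicle only and 100% = full reference agonist response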
# * hit, by the source's call; nt = no result shown. Sampled rows, rich in hits. Any-hit rate of the full collection: about 1.1%. Cut-off read from the data, not from the text of the source, unless noted: active = activation above about 18%; inactive = the rest.
SMILES,HTR5A inv ag,MOR-DOR ag-1,HTR5A ag,MOR-DOR inv ag,MOR-DOR ag-2,HTR5A ag conf
CCn1ncc(S(=O)(=O)Nc2cccnc2)c1C,-22,-1,9,6,nt,nt
Cc1coc2cc3oc(=O)c(CCC(=O)N4C[C@H]5C[C@@H](C4)c4cccc(=O)n4C5)c(C)c3cc12,-10,-2,26*,10,1,51*
O=C(CSc1ccsc1[N+](=O)[O-])Nc1cc(F)ccc1F,6,-2,-3,8,nt,nt
Fc1ccc(Nc2c3c(nc4ccccc24)CCC3)cc1,6,1,-2,-6,nt,nt
O=C(COC(=O)CCOc1ccccc1)NCCc1ccccc1,4,-2,-1,11,nt,nt
COc1cccc(S(=O)(=O)NCc2ccc(C(=O)N3CCN(Cc4ccccc4)CC3)cc2)c1,-12,-1,0,9,nt,nt
Cc1noc(C)c1Cc1c(Cl)cccc1Cl,4,2,3,-10,nt,nt
Cc1cc(C(=O)COC(=O)C2=COCCO2)c(C)n1-c1cccc(F)c1,9,0,16*,0,1,13
CCOc1ccccc1CNc1nc2ccccc2n1C,-1,-1,0,5,nt,nt
COc1ccc(/C=C2\C(=O)NC(=O)c3ccccc32)cc1OC,-15,0,4,1,nt,nt
CN1CCc2c(sc3c2c(=O)n(-c2ccc(Cl)cc2)c2nncn32)C1,-2,0,-2,1,nt,nt
COc1cccc(NC(=O)Cn2c(CCC(=O)O)ccc2-c2ccc(C)cc2)c1,-41,-2,3,8,nt,nt
Cc1ccc(C)c(S(=O)(=O)NCc2cccnc2)c1,-27,-2,-3,11,nt,nt
Cc1cccc(C2c3[nH]c4ccccc4c3CCN2Cc2cccn2-c2ncccn2)c1 (stereo not drawn),18,5,1,-24,nt,nt
COc1ccccc1NC(=O)C1CCN(c2ncnc3c2nc2n3CCCCC2)CC1,-15,-2,-4,11,nt,nt
CCONC(=NC)c1nonc1N,8,-1,-3,7,nt,nt
O=C(/C=C/c1cccc(Cl)c1)NCc1cccs1,-1,-1,-3,3,nt,nt
Cc1cc(C)c2c(c1)SC1=NC(c3ccccc3)(C(F)(F)F)NC(=O)N12 (stereo not drawn),8,5,16*,-30,3,5
CNC(=O)c1oc(-c2ccc(Cl)cc2)nc1C,-3,-2,-1,10,nt,nt
CNC(=O)c1csc(-c2ccc(Cl)cc2)n1,10,-1,-4,8,nt,nt
CCOC(=O)CC(=O)CSc1nc(-c2ccc3c(c2)OCO3)cc(C(F)(F)F)c1C#N,-6,-1,2,6,nt,nt
Cc1c(C(=O)OCC(=O)N(C)C2CCS(=O)(=O)C2)oc2ccc(Br)cc12 (stereo not drawn),-28,-3,-2,13,nt,nt
Cc1ccc(Nc2nnc(SCC(=O)NC3CCS(=O)(=O)C3)s2)c(C)c1 (stereo not drawn),34,2,-5,-9,nt,nt
O=C(NCCc1ccc(C(F)(F)F)cc1)C1CC(=O)N(c2ccc3c(c2)OCCO3)C1 (stereo not drawn),11,-1,1,4,nt,nt
CC(C)c1ccc(N(CC(=O)N/N=C/c2ccc(OC3CSC3)cc2)S(=O)(=O)c2ccccc2)cc1,12,0,5,-2,nt,nt
SMILES,HTR5A inv ag,MOR-DOR ag-1,HTR5A ag,MOR-DOR inv ag,MOR-DOR ag-2,HTR5A ag conf
CN(CC(=O)Nc1ccc(Cl)c(C(F)(F)F)c1)C(=O)c1ccc2c(c1)NC(=O)CS2,-24,0,16*,2,-1,-1
Cc1cccc(C)c1NC(=O)CNC(=O)C12CC3CC(CC(O)(C3)C1)C2,8,-4,-3,19,nt,nt
CC1CC(C)CN(C(=O)COc2ccc([N+](=O)[O-])cc2Cl)C1 (stereo not drawn),28,-1,2,5,nt,nt
CC(C)(C)c1ccc(C(=O)Nc2nnc(Cc3c[nH]c4ccccc34)s2)cc1,-53,8,21*,-43,1,1
O=S(=O)(NCc1ccccc1Br)c1cccs1,3,1,0,-6,nt,nt
C=CCN(c1ccccc1)S(=O)(=O)c1cccc(C(=O)N2CCCC2)c1,-41,0,15*,2,47*,3
O=S(=O)(NC(=NC1CCCCC1)c1ccccc1)c1ccccc1,1,-2,4,8,nt,nt
CCOc1ccc(C(=O)N2CCN(Cc3ccccc3)CC2)cc1,14,-1,-4,3,nt,nt
CCOc1ccc(NC(=O)c2ccccc2NC(=O)CN2CCN(C(C)=O)CC2)cc1,-7,-1,3,5,nt,nt
Cc1ccc(C(=O)c2coc3c2C(=O)C(=O)c2ccccc2-3)cc1,-33,13,19*,-73,7,7
CN(C)c1ccc(CN(C(=O)COc2ccccc2)C2CCS(=O)(=O)C2)cc1 (stereo not drawn),-39,-1,16*,3,3,3
CC(C)(C)OC(=O)N1CCC(NC(=O)c2ncn(Cc3ccccc3)c2C(=O)NC2CCN(C(=O)OC(C)(C)C)CC2)CC1,-25,2,15*,-11,5,10
CC(c1ccc(O)cc1)(c1ccc(O)cc1)c1ccc(CCBr)cc1,-53,-1,15*,6,7,3
O=[n+]1c2c(n([O-])c3cc(F)c(N4CCCC4)cc31)CCCC2,-35,-2,15*,11,1,40*
CCOc1ccc(S(=O)(=O)N2CCNC(=O)C2)cc1,-57,0,20*,0,0,2
Cc1ccc2[nH]c(C)c(/C=N/Nc3nc4ccccc4s3)c2c1,-55,7,20*,-32,2,3
COc1cccc(NC(=O)c2cc(-c3ccncc3)nc3c(C)cc(C)cc23)c1,-9,7,16*,-32,6,8
C=CCN1C(=O)C(CC(=O)Nc2ccc(OCCC)cc2)N(CCCN2CCN(Cc3ccccc3)CC2)C1=S (stereo not drawn),-73,16,17*,-76,39*,-2
O=C(Oc1c(Cl)cc(Cl)c2cccnc12)c1ccco1,0,4,26*,-26,4,0
O=C(O)C1CCCCC1C(=O)NC(c1ccccc1)c1ccccc1 (stereo not drawn),0,-3,0,18,nt,nt
O=C(c1ccccc1)c1cccc(NC(=O)c2ccc(Br)o2)c1,2,-1,-3,4,nt,nt
O=C(Nc1ccc(N2CCN(C(=O)c3cccs3)CC2)cc1)c1ccc(Br)o1,-41,0,16*,0,5,0
C[C@@H](NC(=O)c1nc[nH]c1C(=O)NCC(=O)OCc1ccccc1)c1ccccc1,-64,1,24*,-4,3,2
O=C1CC(c2ccco2)Sc2ccccc2N1 (stereo not drawn),4,-2,-1,8,nt,nt
O=C(COc1ccc(Br)cc1CO)Nc1ccc(S(=O)(=O)N2CCCCC2)cc1,-7,5,2,-26,nt,nt
CCN(CC)CCNC(=O)c1ccc(NC(=O)COc2ccc3c(c2)CCC3)cc1,-41,-2,17*,8,3,7
O=C1C=C(O)C(n2cncn2)C(c2ccc(F)cc2)C1 (stereo not drawn),14,1,-5,-4,nt,nt
